An excerpt weighted towards active compounds, which were near 12% of everything screened.
PostGolgi ctrl = growth of the yeast control strain, post-Golgi counter-screen; efflux-deficient yeast background strain, growth absorbance A615, 16 h; inhibition, % at 10 µM; 5% of 98,000 active; AID 738
hDAT+cocaine = human DAT dopamine uptake with cocaine, either direction; Q01959; LLC-PK1 hDAT cells, [14C]-dopamine uptake with cocaine IC80; actives deviate in either direction; B-score at 10 µM; 1.3% of 110,000 active;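 active means Z score or B-score, a plate-position-corrected score, falls beyond the plate's 99.7% confidence bounds, in either direction; inactive means both scores lie inside the 99.7% bounds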
PostGolgi yeast = growth inhibition of a yeast mutant, post-Golgi transport screen | 0.9% of 98,000 active | inhibition, % at 10 µM | post-Golgi transport phenotypic cell assay | AID 739;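 further: yeast cells grown in 1536-well plates; yeast grown about 18 h at 30C before absorbance read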
Cav32 inh = human Cav3.2 channel inhibition, primary screen. O95180. Cav3.2-expressing cells, Fluo-4 calcium fluorescence FDSS; active compounds read low. B-score at 10 µM. 4% of 100,000 active. AID 449739;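 active means single-dose well whose peak fluorescence ratio is a statistical outlier from its plate by either plate-standardised score or position-corrected B-score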
PLAP act = activates human placental alkaline phosphatase | P05187 | purified PLAP enzyme, luminescent substrate read-out; active compounds read high | activation fold at 20 µM | 1.2% of 96,000 active | AID 696; in the data active means activation fold above about 2
D1 allo mod = allosterically modulates the human D1 dopamine receptor; HEK293 D1, CRE-luciferase, dopamine EC30 potentiation; actives deviate in either direction; P21728; B-score at 10 µM; AID 641; 5.9% of 58,000 active;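 active means luminescence count or its row- and column-corrected plate score outside the 99.7% band of the plate's sample wells, on either side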
Of the large screens only hits and unclear results are named; the others gave an inactive call. Unless noted, no stated cut-off is given here; in the data, active means inhibition above about 30%; inactive means the rest.

CC(C)(C)n1nnnc1C(c1cccnc1)N(Cc1ccccc1)Cc1cccs1 (stereo not drawn)	none (no result: D1 allo mod)
CC1(c2ccc(Cl)cc2)NC(=O)N(CC(=O)N2CCCC2)C1=O (stereo not drawn)	none
Cn1c(SCC(=O)N2CCOCC2)nc(O)cc1=O	none (no result: D1 allo mod)
N#C/C(=C/c1ccc(Sc2nc3ccccc3[nH]2)o1)c1cccc(Br)c1	PostGolgi ctrl 32 (no result: D1 allo mod)
Cc1nnc(-c2cnn(C)c2N)n1Cc1cccc(Cl)c1	none (no result: D1 allo mod)
O=C(N/N=C/C(Br)=C\c1ccccc1)c1n[nH]c2c1CCC2	none (no result: hDAT+cocaine, Cav32 inh, D1 allo mod)
Cc1ccc(-c2csc(C3C(N)=NC(S)=C(C#N)C34CCCCC4)n2)cc1 (stereo not drawn)	PLAP act 2.4 (no result: D1 allo mod)
COC(=O)C(C)Oc1ccc2c3c(c(=O)oc2c1)CCCCC3 (stereo not drawn)	none
O=C1c2ccccc2C(=O)N1CC1=CCS(=O)(=O)C1	none
Cc1cc(=O)[nH]c(SCC(=O)c2ccc(C)c(C)c2)n1	PostGolgi yeast 87
N#Cc1nn(-c2ccccc2)nc1N1CCCCC1	none (no result: Cav32 inh)
S=C(NCc1ccccc1)NCC1COc2ccccc2O1 (stereo not drawn)	Cav32 inh -4.5 (no result: D1 allo mod)
O=C(NNC(=O)C1CCCCC1)c1cnccn1	PLAP act 2 (no result: D1 allo mod)
CC1CCCCN1S(=O)(=O)c1ccc(NC(=O)c2cccs2)cc1 (stereo not drawn)	PostGolgi ctrl 33.1
Cc1cc(C)nc(N2CCCC(C(=O)NC(C)CCc3ccco3)C2)n1 (stereo not drawn)	none
C=COCCNC(=O)C1CC(=O)N(c2ccc(C)cc2)C1 (stereo not drawn)	none
O=C(NC12CC3CC(CC(C3)C1)C2)c1cncc(O)c1	none
COc1ccc(/C=C2\CCc3ccccc3C2=O)cc1Cn1cccn1	Cav32 inh -3.7 (no result: D1 allo mod)
O=C(c1ccco1)n1nc(-c2ccc(Cl)cc2)nc1NCc1ccco1	none
CC(C)CCNC(=O)c1onc(CSc2ccccc2)c1C(=O)NCCC(C)C	none (no result: PostGolgi ctrl, PostGolgi yeast, PLAP act, D1 allo mod)
Cc1nn(Cc2ccccc2)c(C)c1C(=O)OCC(=O)c1cc(C)n(C2CC2)c1C	Cav32 inh -4.75
COC(=O)c1cn[nH]c1NC(=S)Nc1ccc(Cl)c(Cl)c1	PostGolgi ctrl 42, PLAP act 2.5 (no result: D1 allo mod)
Cc1scc(C(=O)N/N=C/c2ccc(OCC(C)C)cc2)c1C	Cav32 inh -4.34 (no result: D1 allo mod)
Cc1ccc(CSc2nc3c(c(=O)[nH]c(=O)n3C)n2CCC(C)C)cc1	PostGolgi ctrl 41
C#Cc1ccc([C@@H]2C=C(C(=O)NCc3nc4ccccc4[nH]3)O[C@H](OCC)[C@H]2CCCO)cc1	none (no result: PostGolgi ctrl, PostGolgi yeast, PLAP act, D1 allo mod)
Cc1ccc(S(=O)(=O)Oc2ccc(/C=C(/NC(=O)c3ccccc3)C(=O)Nc3ccccc3)cc2)cc1	Cav32 inh -5 (no result: D1 allo mod)
CCOc1ccc(N(CC(=O)NC2CCCCC2)C(=O)CSc2nnc(COc3ccccc3)o2)cc1	Cav32 inh -4.3 (no result: PostGolgi ctrl, PostGolgi yeast, PLAP act, D1 allo mod)
CCOC(=O)C1CCCN(C(=O)c2cc(Nc3ccc(OC)cc3)nc3ccccc23)C1 (stereo not drawn)	Cav32 inh -5.5 (no result: D1 allo mod)
Fc1ccc(-c2nnc(-c3ccc(Cl)cc3Cl)o2)cc1	D1 allo mod -2.89 (no result: PLAP act)
CCCc1cc(C(=O)Cc2ccc(F)cc2)c(O)cc1O	PostGolgi ctrl 52
CN1CCc2c(sc3c2c(=O)n(-c2ccccc2)c2nnc(SCc4ccccc4F)n32)C1	none (no result: PostGolgi ctrl, hDAT+cocaine, PostGolgi yeast, Cav32 inh, PLAP act)
Cc1cc2c(cc1C)NC(c1nc3ccccc3[nH]1)C1=C(CC(C)(C)CC1=O)N2 (stereo not drawn)	none (no result: hDAT+cocaine, Cav32 inh, D1 allo mod)
CCn1c2ccccc2c2nnc(SCC(=O)N3CC(C)OC(C)C3)nc21 (stereo not drawn)	hDAT+cocaine -8.8
CCOC(=O)c1cnc(-n2nc(C)cc2C)nc1Nc1ccc(C)cc1	none (no result: hDAT+cocaine, Cav32 inh, D1 allo mod)
Cc1noc(C)c1C(=O)NCCCN1CCCC1=O	none
CC(C)CNc1nc(Oc2ccc(=O)n(C)n2)nc(N2CCOCC2)n1	PostGolgi yeast 32.3 (no result: hDAT+cocaine, Cav32 inh, D1 allo mod)
Clc1ccc(C2=CC(c3ccco3)n3ncnc3N2)cc1 (stereo not drawn)	Cav32 inh -5.6 (no result: D1 allo mod)
O=C(c1cc2ccccc2oc1=O)N(Cc1ccc2c(c1)OCO2)Cc1ccco1	PostGolgi ctrl 42.3 (no result: D1 allo mod)
CCCS(=O)(=O)c1c(S(=O)(=O)CCC)c2c3ccccc3ccn2c1C(N)=O	none
O=C(NCC1CC1)[C@]1(C(F)(F)F)C[C@H](CCC2CCCCC2)CCCO1	none (no result: PostGolgi ctrl, PostGolgi yeast, PLAP act, D1 allo mod)
COc1cccc(-n2nnnc2S(C)(=O)=O)c1	PostGolgi ctrl 30 (no result: D1 allo mod)
CC1CCN(c2oc(-c3ccccc3Cl)nc2C#N)CC1	none (no result: D1 allo mod)
Cc1ccc(-c2cc(C(=O)NCc3ccco3)no2)cc1	none
CCOc1cc(S(=O)(=O)Nc2ccccc2CC)ccc1Cl	PostGolgi ctrl 59, Cav32 inh -5.8 (no result: D1 allo mod)
CCOC(=O)C1CCCN(c2nc3ccccc3nc2C(C#N)C(=O)NCc2ccccc2)C1 (stereo not drawn)	none
O=C(C1CCN(S(=O)(=O)N2CCOCC2)CC1)N1CCN(c2ccccc2)CC1	none
Cc1oc(CC(C)C)c(CN)c1C(=O)O	none (no result: D1 allo mod)
CC(NC(=O)Cc1cccs1)c1ccc2c(c1)OCO2 (stereo not drawn)	PostGolgi ctrl 37.2
CC1=CS(=O)(=O)CC1Sc1ncn[nH]1 (stereo not drawn)	none (no result: PostGolgi ctrl, PostGolgi yeast, PLAP act, D1 allo mod)
c1ccc(C(CN2CCOCC2)c2ccccc2)cc1	none
CCc1c(C)nc2cc(-c3ccc(OC)c(OC)c3)nn2c1NCC1CC1	PLAP act 2 (no result: hDAT+cocaine, Cav32 inh, D1 allo mod)
COc1ccccc1/C=N/N(C(C)=O)c1nc(-c2ccc(F)cc2)cs1	none (no result: D1 allo mod)
CCOC(=O)C1=C(C)N=c2s/c(=C3/C(=O)Nc4ccccc43)c(=O)n2C1c1ccc(C)cc1 (stereo not drawn)	none (no result: PostGolgi ctrl, PostGolgi yeast, PLAP act, D1 allo mod)
COCCNC(=O)Cn1cnc2c1c(=O)n(C)c(=O)n2C	Cav32 inh -5.3
CC(C)(C)c1csc(SCC(=O)Nc2ccc(Cl)cn2)n1	none (no result: PostGolgi ctrl, PostGolgi yeast, PLAP act, D1 allo mod)
Fc1ccc(CN(Cc2ccccc2)C(c2cccs2)c2nnnn2C2CCCCC2)cc1 (stereo not drawn)	none (no result: D1 allo mod)
CCCCn1c(NC(=O)c2ccccc2Cl)c(C#N)c2nc3ccccc3nc21	PostGolgi yeast 33, Cav32 inh -8.8
CCCc1nc(NCc2ccco2)c(C#N)c2c1COC(C)(C)C2	none
CC/C=C\[C@H](O)[C@H](O)C1=C(C)C(=O)[C@]2(O1)C(=O)N[C@@](OC)(C(=O)c1ccccc1)C2O (stereo partly drawn)	none (no result: PostGolgi ctrl, PostGolgi yeast, PLAP act, D1 allo mod)
CC(=O)n1cc([C@@H]2C=C(C(=O)NCc3ccccc3)O[C@H](OCc3ccc(CO)cc3)C2)c2ccccc21	hDAT+cocaine 2.2 (no result: PostGolgi ctrl, PostGolgi yeast, PLAP act, D1 allo mod)
C=C1CCN([C@@H](Cc2ccccc2)C(=O)NCc2ccc(Cl)c(Cl)c2)S(=O)(=O)c2ccccc21	none (no result: PostGolgi ctrl, PostGolgi yeast, PLAP act, D1 allo mod)
Cc1cccc2cc3c(N)c(C(=O)Nc4ccc(N5CCOCC5)cc4)sc3nc12	PostGolgi ctrl 41.0 (no result: D1 allo mod)
COc1cc2c(C#N)c(N3CCc4ccccc4C3)nc(N)c2c(N)n1	PostGolgi ctrl 77
CCCC(=O)Nc1ccc(C(=O)Nc2nnc(COCC)s2)cc1	hDAT+cocaine -7.8 (no result: PostGolgi ctrl, PostGolgi yeast, PLAP act, D1 allo mod)
CCC(C)(C)c1nnc(NC(=O)c2ccc([N+](=O)[O-])cc2)s1	none (no result: D1 allo mod)
COCCNC(=O)COc1cccc(Oc2ccccc2)c1	PostGolgi ctrl 31
Cc1ccc(S(=O)(=O)Nc2ccc(-c3nnc(SCC#N)n3C)cc2)cc1	none
